The source made the active and inactive calls. How the source made its calls: active means hit-call score of the fitted dose curve at least 0.9, where 1 is the maximum; inactive means score below 0.9.
What was measured:
[1] = read-out: TIMP metallopeptidase inhibitor 1 (TIMP1), TIMP1 (gene 7076); assay: BSK_hDFCGF_TIMP1: BioMAP Diversity Plus: hDFCGF Assay for TIMP metallopeptidase inhibitor 1 (TIMP1) Biomarker Activity (AID 2283062); details: primary human foreskin fibroblasts; actives raise or lower the signal
In short: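 Human foreskin fibroblast primary cultures dosed for 24 h; secreted/surface TIMP-1 quantified by ELISA. Bidirectional curve fitting against DMSO baseline; cytotoxicity tracked in parallel cultures by SRB total-protein staining.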

[2] = read-out: Monokine induced gamma interferon (MIG), CXCL9 (gene 4283); assay: BSK_hDFCGF_MIG: BioMAP Diversity Plus: hDFCGF Assay for Monokine induced gamma interferon (MIG) Biomarker Activity (AID 2283063); details: primary human foreskin fibroblasts; actives raise or lower the signal
In short: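 MIG/CXCL9 measured by ELISA 24 h after dosing primary human skin fibroblasts. Activity fitted in both directions against DMSO controls. Cytotoxicity was checked in parallel cultures by SRB staining read at 560 nm.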

[3] = read-out: Matrix Metallopeptidase 1 (MMP1), MMP1 (gene 4312); assay: BSK_hDFCGF_MMP1: BioMAP Diversity Plus: hDFCGF Assay for Matrix Metallopeptidase 1 (MMP1) Biomarker Activity (AID 2283064); details: primary human foreskin fibroblasts; actives raise or lower the signal
In short: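 ELISA read-out of MMP1 from human foreskin fibroblasts (primary skin cells), 24 h post-dose. Gain or loss of signal was fitted bidirectionally versus DMSO negative control; cytotoxicity was checked by SRB in parallel cultures.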

[4] = read-out: Vascular cell adhesion molecule 1 (VCAM1), VCAM1 (gene 7412); assay: BSK_hDFCGF_VCAM1: BioMAP Diversity Plus: hDFCGF Assay for Vascular cell adhesion molecule 1 (VCAM1) Biomarker Activity (AID 2283065); details: primary human foreskin fibroblasts; actives raise or lower the signal;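 on AC50: VCAM-1 protein level quantified by ELISA after 24 h chemical exposure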
In short: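 Human foreskin fibroblast primary cells dosed with chemical, VCAM-1 measured by ELISA at 24 h. Bidirectional curve fitting relative to DMSO as negative control/baseline.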

[5] = read-out: Plasminogen activator inhibitor-1 (PAI1), SERPINE1 (gene 5054); assay: BSK_hDFCGF_PAI1: BioMAP Diversity Plus: hDFCGF Assay for Plasminogen activator inhibitor-1 (PAI1) Biomarker Activity (AID 2283066); details: primary human foreskin fibroblasts; actives raise or lower the signal
In short: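 PAI-1 levels in human dermal foreskin fibroblasts were quantified by ELISA 24 h after dosing, with gain or loss analysed against DMSO. Overt cytotoxicity was checked by sulforhodamine B total-protein staining in parallel cultures.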

[6] = read-out: Intercellular Adhesion Molecule 1 (ICAM1), ICAM1 (gene 3383); assay: BSK_KF3CT_ICAM1: BioMAP Diversity Plus: KF3CT Assay for Intercellular Adhesion Molecule 1 (ICAM1) Biomarker Activity (AID 2283067); details: primary human keratinocytes with fibroblasts; actives raise or lower the signal
In short: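 Human keratinocyte–foreskin fibroblast co-culture was treated for 24 h. Cell-surface ICAM-1 was quantified by ELISA, fitted bidirectionally relative to DMSO. Cytotoxicity was checked in parallel cultures by SRB total-protein staining.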

[7] = read-out: Interferon-gamma inducible Protein 10 (IP10), CXCL10 (gene 3627); assay: BSK_KF3CT_IP10: BioMAP Diversity Plus: KF3CT Assay for Interferon-gamma inducible Protein 10 (IP10) Biomarker Activity (AID 2283068); details: primary human keratinocytes with fibroblasts; actives raise or lower the signal
In short: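 ELISA read-out of IP-10 after 24 h chemical dosing of human skin primary co-culture (keratinocytes, foreskin fibroblasts). Gain or loss of signal relative to DMSO, bidirectional curve fit.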

[8] = BSK_KF3CT_SRB: Viability Assessment in the BioMAP Diversity Plus: KF3CT Assay (AID 2283069); details: primary human keratinocytes with fibroblasts
In short: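 SRB read-out at 560 nm (0.1% stain, TCA-fixed cells) gauges overt cytotoxicity in a human skin keratinocyte–fibroblast co-culture 24 h post-dosing. Signal change was fitted bidirectionally relative to DMSO control.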

[9] = read-out: Interleukin-1 alpha (IL1a), IL1A (gene 3552); assay: BSK_KF3CT_IL1a: BioMAP Diversity Plus: KF3CT Assay for Interleukin-1 alpha (IL1a) Biomarker Activity (AID 2283070); details: primary human keratinocytes with fibroblasts; actives raise or lower the signal
In short: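 Primary skin co-culture (keratinocytes, foreskin fibroblasts), 24 h exposure; ELISA for IL-1a; bidirectional curve fit vs DMSO.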

[10] = read-out: TIMP metallopeptidase inhibitor 2 (TIMP2), TIMP2 (gene 7077); assay: BSK_KF3CT_TIMP2: BioMAP Diversity Plus: KF3CT Assay for TIMP metallopeptidase inhibitor 2 (TIMP2) Biomarker Activity (AID 2283071); details: primary human keratinocytes with fibroblasts; actives raise or lower the signal
In short: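 TIMP-2 measured by ELISA at 24 h in human keratinocyte/fibroblast primary co-cultures exposed to chemicals. Both increases and decreases were fitted against DMSO. Parallel cultures were stained with SRB for total protein as an overt-cytotoxicity check.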

[11] = read-out: Transforming growth factor beta 1 (TGFb1), TGFB1 (gene 7040); assay: BSK_KF3CT_TGFb1: BioMAP Diversity Plus: KF3CT Assay for Transforming growth factor beta 1 (TGFb1) Biomarker Activity (AID 2283072); details: primary human keratinocytes with fibroblasts; actives raise or lower the signal
In short: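 ELISA quantifies TGF-b1 at 24 h post-dose in a primary human skin co-culture of keratinocytes and fibroblasts, with gain or loss judged against DMSO. Parallel SRB total-protein staining flags overt cytotoxicity.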

[12] = read-out: C-C motif chemokine 2 (Homo sapiens) (UniProt P13500); assay: BSK_KF3CT_MCP1: BioMAP Diversity Plus: KF3CT Assay for Monocyte Chemoattractant Protein 1 (MCP1/CCL2) Biomarker Activity (AID 2283073); details: primary human keratinocytes with fibroblasts; actives raise or lower the signal
In short: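 Human keratinocyte–foreskin fibroblast co-culture; MCP-1 measured by ELISA 24 h after dosing. Bidirectional fit vs DMSO; cytotoxicity tracked by SRB total protein in parallel cultures.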

[13] = read-out: Matrix Metallopeptidase 9 (MMP9), MMP9 (gene 4318); assay: BSK_KF3CT_MMP9: BioMAP Diversity Plus: KF3CT Assay for Matrix Metallopeptidase 9 (MMP9) Biomarker Activity (AID 2283074); details: primary human keratinocytes with fibroblasts; actives raise or lower the signal;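 on AC50: MMP9 protein level quantified by ELISA in the co-culture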
In short: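 ELISA read-out of MMP-9 at 24 h post-dosing in a co-culture of human skin keratinocytes and foreskin fibroblasts. Gain or loss of signal was fitted in both directions against DMSO.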

[14] = read-out: urokinase plasminogen activator (uPA), PLAU (gene 5328); assay: BSK_KF3CT_uPA: BioMAP Diversity Plus: KF3CT Assay for urokinase plasminogen activator (uPA) Biomarker Activity (AID 2283075); details: primary human keratinocytes with fibroblasts; actives raise or lower the signal
In short: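 Skin co-culture (keratinocytes + foreskin fibroblasts), human primary; 24 h post-dose; uPA by ELISA; gain/loss fit vs DMSO baseline.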

[15] = read-out: CD40, CD40 (gene 958); assay: BSK_LPS_CD40: BioMAP Diversity Plus: LPS Assay for CD40 Biomarker Activity (AID 2283076); details: primary human HUVEC with PBMC; actives raise or lower the signal
In short: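 HUVEC plus PBMC co-culture stimulated with LPS; CD40 quantified by ELISA 24 h after compound dosing. Fitting was bidirectional relative to DMSO. SRB staining of parallel cultures flagged overt cytotoxicity.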

[16] = read-out: E-selectin (Homo sapiens) (UniProt P16581); assay: BSK_LPS_Eselectin: BioMAP Diversity Plus: LPS Assay for Eselectin Biomarker Activity (AID 2283077); details: primary human HUVEC with PBMC; actives raise or lower the signal
In short: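 Human umbilical vein endothelial cells co-cultured with PBMC under LPS stimulation; cell-surface E-selectin measured by ELISA 24 h after dosing. Change in either direction versus DMSO, with SRB total-protein staining in parallel cultures for cytotoxicity.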

[17] = read-out: Interleukin-8 (IL8), CXCL8 (gene 3576); assay: BSK_LPS_IL8: BioMAP Diversity Plus: LPS Assay for Interleukin-8 (IL8) Biomarker Activity (AID 2283078); details: primary human HUVEC with PBMC; actives raise or lower the signal
In short: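 Human umbilical vein endothelial cells co-cultured with PBMC, LPS-stimulated, exposed to compound for 24 h. IL-8 quantified by ELISA; fitted in both directions against DMSO, with SRB total-protein staining of parallel cultures for cytotoxicity.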

[18] = BSK_LPS_SRB: Viability Assessment in the BioMAP Diversity Plus: LPS Assay (AID 2283079); details: primary human HUVEC with PBMC;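 further: total protein by sulforhodamine B absorbance as a cytotoxicity measure; measured one day after compound addition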
In short: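 Co-culture of human umbilical vein endothelial cells and PBMC, read 24 h after dosing. Total protein by 0.1% SRB staining after 10% TCA fixation, absorbance at 560 nm; bidirectional fit against DMSO.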

[19] = read-out: Interleukin-1 alpha (IL1a), IL1A (gene 3552); assay: BSK_LPS_IL1a: BioMAP Diversity Plus: LPS Assay for Interleukin-1 alpha (IL1a) Biomarker Activity (AID 2283080); details: primary human HUVEC with PBMC; actives raise or lower the signal
In short: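 Human umbilical vein endothelial cells co-cultured with PBMC and stimulated with LPS; IL-1a measured by ELISA 24 h after dosing. Bidirectional fitting against DMSO; cytotoxicity checked by SRB staining in parallel cultures.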

[20] = read-out: Monocyte Chemoattractant Protein-1 (MCP1), CCL2 (gene 6347); assay: BSK_LPS_MCP1: BioMAP Diversity Plus: LPS Assay for Monocyte Chemoattractant Protein-1 (MCP1) Biomarker Activity (AID 2283081); details: primary human HUVEC with PBMC; actives raise or lower the signal
In short: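 Human umbilical vein endothelial cells co-cultured with PBMC, LPS-stimulated; secreted MCP-1 measured by ELISA 24 h after compound addition. Bidirectional curve fitting against DMSO baseline; SRB total-protein staining in parallel cultures for cytotoxicity.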

Measured: AC50

Sequence of E-selectin (Homo sapiens) (P16581 whole entry, looked up): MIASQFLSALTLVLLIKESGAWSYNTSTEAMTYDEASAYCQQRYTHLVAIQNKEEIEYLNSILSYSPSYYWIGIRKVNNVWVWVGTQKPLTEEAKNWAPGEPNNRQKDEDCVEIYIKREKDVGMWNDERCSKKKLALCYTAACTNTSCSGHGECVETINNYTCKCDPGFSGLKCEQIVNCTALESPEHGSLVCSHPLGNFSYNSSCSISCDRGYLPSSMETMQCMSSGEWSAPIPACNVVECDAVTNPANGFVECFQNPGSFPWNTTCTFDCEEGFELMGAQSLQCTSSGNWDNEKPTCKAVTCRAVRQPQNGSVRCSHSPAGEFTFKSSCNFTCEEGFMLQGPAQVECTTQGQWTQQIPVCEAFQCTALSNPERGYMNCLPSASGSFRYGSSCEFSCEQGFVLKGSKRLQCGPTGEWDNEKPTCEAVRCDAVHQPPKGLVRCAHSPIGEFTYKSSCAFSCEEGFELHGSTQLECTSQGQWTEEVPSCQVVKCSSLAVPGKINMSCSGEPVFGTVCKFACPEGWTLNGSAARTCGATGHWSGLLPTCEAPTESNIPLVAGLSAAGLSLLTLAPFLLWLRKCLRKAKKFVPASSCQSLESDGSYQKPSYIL

Cc1cc(NC(=O)C(=O)O)cc(C)c1Oc1ccc(O)c2c1CCC2
inactive: all assays above

Cc1ccc2ncccc2c1
inactive: all assays above

COc1ccc(S(=O)(=O)N2C(=O)[C@@](c3ccccc3OC)(N3C[C@H](O)C[C@H]3C(=O)N(C)C)c3cc(Cl)ccc32)c(OC)c1
active: [3] 4.5 µM | [15] 20 µM | [17] 7.03 µM
inactive: all other assays above

O=C(N[C@@H](Cc1ccccc1)[C@@H](O)C(=O)N1C[C@@H](O)[C@@H](O)C1)c1cc2cc(Cl)ccc2[nH]1
active: [10] 11.9 µM
inactive: all other assays above

CCCCCCCCCCCCCO
inactive: [16] | [18] | [19] | [20]
active: [1] 13.1 µM | [2] 24.3 µM | [3] 15.6 µM | [4] 9.95 µM | [5] 12.9 µM | [6] 36.7 µM | [7] 36.2 µM | [8] 31.9 µM | [9] 35.2 µM | [10] 34.1 µM | [11] 32.1 µM | [12] 26.1 µM | [13] 31.2 µM | [14] 37.6 µM | [15] 37.8 µM | [17] 34.2 µM

NCC1(Cc2noc(=O)[nH]2)CCCCC1
inactive: all assays above

Nc1nc(N)c2nc(CNc3ccc(C(=O)N[C@@H](CCC(=O)O)C(=O)O)cc3)cnc2n1
inactive: all assays above

Source: PubChem BioAssay (EPA / NIEHS)
